Compound activity: PubChem, National Center for Advancing Translational Sciences (NCATS)
Shown is part of a subset that was picked to be rich in hits.
Shiga toxin inh = A qHTS for Small Molecule Inhibitors of Shiga Toxin; Vero cells, Shiga toxin protein synthesis inhibition reporter; inhibition, % at 38.7 µM; hit rate 9.2% among 290,000; in the data active = inhibition mostly above about 28%, no sharp cut-off; inactive = mostly below about 43%
TbPYK inhibitor = qHTS of Trypanosoma Brucei Inhibitors; TbPYK enzyme, Kinase-Glo Plus ATP luminescence, 45 min; Potency, µM (series often up to 76.8 µM), usual class: inhibitors; hit rate 0.12% among 410,000; AID 624173, 2012; note: nearly all actives have a fitted effect of over 50% in size
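Screened from lowest to highest concentration, compounds were pinned into TbPYK/substrate mixtures, and ADP (130 uM final) was added. Plates sat at room temperature for 45 min prior to Kinase-Glo Plus detection by luminescence.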
NS1 inh = qHTS Assay for Inhibitors of Influenza NS1 Protein Function; hit rate 0.4% among 270,000; Potency, µM (highest dose often 46.1 µM); calls by dose curve; note: actives are rising curves; nearly all actives have a fitted effect of over 50% in size
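In this qHTS, NS1 from influenza A is expressed in budding yeast, where it slows growth. Cells are switched from glucose to 2% galactose medium (pH 6.0, -URA), treated with compound, and growth recovery is read at OD600.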
SARS PLP yeast = qHTS of Yeast-based Assay for SARS-CoV PLP | S. cerevisiae expressing SARS-CoV PLpro, growth rescue | Potency, µM (series often up to 32.9 µM), usual class: activators | hit rate 0.19% among 330,000 | AID 485353, 2010; calls by dose curve; note: nearly all actives have a fitted effect of over 55% in size
Cycloheximide cs = Cycloheximide Counterscreen for Small Molecule Inhibitors of Shiga Toxin; AID 2314, 2010; cell reporter, cycloheximide protein synthesis inhibition counterscreen; max response, %; hit rate 12% among 300,000; in the data active = max response mostly above about 13%, no sharp cut-off; inactive = mostly below about 14%; note: read at 38.3 µM for the half of the compounds with a filed dose
LmPK inhibitor = qHTS Assay for Inhibitors of Leishmania Mexicana Pyruvate Kinase (LmPK). purified LmPK, Kinase-Glo ATP luminescence, 1 h. Potency, µM (series often up to 57.5 µM), usual class: inhibitors. hit rate 0.37% among 290,000. AID 1721, 2009
Target sequence (Q27686 whole entry, looked up): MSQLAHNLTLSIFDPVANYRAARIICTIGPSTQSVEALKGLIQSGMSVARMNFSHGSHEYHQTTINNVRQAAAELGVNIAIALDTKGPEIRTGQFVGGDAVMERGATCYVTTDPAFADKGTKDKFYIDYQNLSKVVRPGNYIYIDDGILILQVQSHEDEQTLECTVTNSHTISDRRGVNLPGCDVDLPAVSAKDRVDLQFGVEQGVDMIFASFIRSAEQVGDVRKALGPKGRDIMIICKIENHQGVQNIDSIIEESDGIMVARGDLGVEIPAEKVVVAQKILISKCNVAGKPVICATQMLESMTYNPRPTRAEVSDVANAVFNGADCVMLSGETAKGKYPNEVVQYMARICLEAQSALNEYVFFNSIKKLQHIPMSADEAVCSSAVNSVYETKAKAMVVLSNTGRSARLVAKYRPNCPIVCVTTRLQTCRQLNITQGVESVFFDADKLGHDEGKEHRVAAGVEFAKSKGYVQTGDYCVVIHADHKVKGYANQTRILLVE
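ATP generated from ADP (0.1 mM) and PEP (0.5 mM) by 0.1 nM LmPK over 1 h at room temperature (pH 7.2 imidazole buffer) was detected by coupled luciferase luminescence. Values were normalized to uninhibited and no-enzyme wells.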
Each line names hits and unclear results; the compound was inactive in the other large screens. Unless noted, calls come from the whole dose curve; as a rule, active = well fitted curve in the direction sought with a large enough effect; inconclusive = small, poorly fitted or top-dose-only effect, or another doubt; inactive = no such curve, though single readings can be large; an effect the other way counts as inactive or inconclusive.

Cc1cccc(-c2ccc(C=Nc3c(C)n(C)n(-c4ccccc4)c3=O)o2)c1	Cycloheximide cs 28.1
CCOC(=O)c1cnc2cc(-c3ccc(Br)cc3)nn2c1C	Cycloheximide cs 22
c1ccc2oc(-c3csc(NCC4CCCO4)n3)cc2c1 (configuration not stated)	Shiga toxin inh 74.0, Cycloheximide cs 30.0 (no result: NS1 inh)
O=C(NCC(Cl)c1ccc2ccccc2c1)c1c(F)cccc1F (configuration not stated)	Cycloheximide cs 33.3
COc1ccc(NS(=O)(=O)c2ccc(NC(=S)NCC3CCCO3)cc2)cc1 (configuration not stated)	none
COc1ccc(SCCc2nnc(-c3ccccc3)o2)cc1	none
CCOc1ccc(NC(=S)N(Cc2ccc(N(C)C)cc2)Cc2ccco2)cc1	Shiga toxin inh 30, Cycloheximide cs 16
CCOc1ccc(Nc2nc(N)c3ccccc3n2)cc1	TbPYK inhibitor inconclusive
CCOC(=O)C1(Cc2ccccc2Cl)CCN(C(=O)c2cc(C)on2)CC1	Shiga toxin inh 40, Cycloheximide cs 28
N#C/C(=C\Nc1ccc2c(c1)OCCO2)c1nc(-c2ccccc2)cs1	none
Cc1cccc(/C=C/c2onc(C)c2[N+](=O)[O-])n1	none (no result: Shiga toxin inh, NS1 inh, SARS PLP yeast, Cycloheximide cs, LmPK inhibitor)
O=C(CCNC(=O)c1ccco1)Nc1nc2ccccc2s1	none (no result: Shiga toxin inh, NS1 inh, Cycloheximide cs, LmPK inhibitor)
Cc1cc(-c2nc3ccccc3s2)ccc1N	none (no result: Shiga toxin inh, NS1 inh, SARS PLP yeast, Cycloheximide cs, LmPK inhibitor)
O=[N+]([O-])c1ccc(N2CCc3ccccc3C2)nc1	Shiga toxin inh 54, Cycloheximide cs 28
Cn1nnc2cc(NC(=O)NCc3ccc4c(c3)OCO4)ccc21	none
COc1cccc(NC(=O)C(=S)NC2CCCCC2)c1	Shiga toxin inh 106, Cycloheximide cs 50
Nc1nccc(/C=C/c2c(F)cccc2Cl)n1	Shiga toxin inh 68.2, Cycloheximide cs 28.0
NNC(=S)NC1CC2CC1C1C=CCC21 (configuration not stated)	Cycloheximide cs 12
CN(C)CCCN(C(=O)c1ccco1)c1nc(-c2ccc(Cl)cc2)cs1	none
CCOC(=O)c1cnc2cc(-c3ccc(Cl)cc3)nn2c1N	Cycloheximide cs 27
COc1ccc(C(=O)/C=C/NCc2ccc(F)cc2)cc1OC	none
CC(=O)c1sc(NC(=O)c2ccccc2F)nc1-c1ccccc1	Shiga toxin inh 133.8, Cycloheximide cs 43.4 (no result: NS1 inh)
COc1ccc(CSc2ncnc3sccc23)cc1F	Shiga toxin inh 55 (no result: NS1 inh)
N#C/C(=C\c1ccccc1OCC(=O)O)c1nc2ccccc2[nH]1	Cycloheximide cs 8.3
O=C(CCC1CCN(C(=O)c2ccccc2Cl)CC1)NCc1ccc(F)cc1	none
COC(=O)c1cc2c(=O)c3ccccc3oc2nc1/C=C/N(C)C	Cycloheximide cs 19
O=C(COc1ccc2ccc(=O)oc2c1)Nc1ccc2c(c1)OCCO2	NS1 inh inconclusive, Cycloheximide cs 13
COc1ccc(S(N)(=O)=O)cc1C(=O)NNC(=O)C1COc2ccccc2O1 (configuration not stated)	none (no result: Shiga toxin inh, NS1 inh, Cycloheximide cs, LmPK inhibitor)
COc1ccc(OC)c(C(=O)N/N=C/c2ccccn2)c1	Shiga toxin inh 76, Cycloheximide cs 30
NCCCC[C@H](NC(=O)CNC(=O)[C@@H]1CCCN1C(=O)[C@H](Cc1ccc(O)cc1)NC(=O)CN)C(=O)N[C@@H](Cc1ccccc1)C(=O)O	none (no result: TbPYK inhibitor, NS1 inh, SARS PLP yeast, LmPK inhibitor)
CN(Cc1ccccc1)C(=O)CN1C(=O)NC2(CCCc3sccc32)C1=O (configuration not stated)	none (no result: Shiga toxin inh, NS1 inh, SARS PLP yeast, Cycloheximide cs, LmPK inhibitor)
Oc1ccc(Cl)cc1C1=NNC(c2cc(Br)cc3c2OCOC3)C1 (configuration not stated)	none
O=C(O)CCCNC(=O)c1nn(Cc2ccccc2)c(=O)c2ccccc12	none
CCNC(=O)C1CCN(S(=O)(=O)c2ccc3c(c2)CCCN3C(C)=O)CC1	none (no result: Shiga toxin inh, NS1 inh, SARS PLP yeast, Cycloheximide cs, LmPK inhibitor)
CNc1ccccc1C(=O)OCC(=O)c1ccccc1	Shiga toxin inh 32.6, Cycloheximide cs 45.5
Cc1cc(C)n(-c2nnc(NC34CC5CC(CC(C5)C3)C4)nn2)n1	Shiga toxin inh 21, Cycloheximide cs 37
O=C(Nc1ccc(N2CCCCC2)cc1)C(Cl)c1ccccc1 (configuration not stated)	Cycloheximide cs 46
c1ccc(Nc2cccc(Nc3ccccc3)n2)cc1	Shiga toxin inh 55, Cycloheximide cs 34
COc1ccc(-c2nnc(SCC(=O)Oc3cc(C)ccc3C)o2)cc1	none (no result: Shiga toxin inh, NS1 inh, SARS PLP yeast, Cycloheximide cs, LmPK inhibitor)
N#C/C(=C/c1ccc(C(=O)O)cc1)C(=O)Nc1ccccc1	none (no result: NS1 inh)
CCOC(=O)c1cnn(-c2ccccc2)c1N	Cycloheximide cs 31
COc1ccc(-c2csc(N(C)C(=O)c3ccco3)n2)cc1	Cycloheximide cs 37 (no result: Shiga toxin inh)
COc1ccc(NC(=O)COc2ccc(Br)cc2)c(OC)c1	Shiga toxin inh 30, Cycloheximide cs 13
Cc1ccc(OCc2cc(C(=O)NC(C)Cc3cccnc3)no2)cc1C (configuration not stated)	Shiga toxin inh 98, Cycloheximide cs 35
O=C(COc1ccccc1[N+](=O)[O-])OCCCOC(=O)COc1ccccc1[N+](=O)[O-]	SARS PLP yeast inconclusive
CCn1c(O)c(/C=C/C=C/C=Nc2ccccc2)sc1=S	none
COc1ccc(CNc2nccn3ccnc23)cc1	none (no result: Shiga toxin inh, NS1 inh, SARS PLP yeast, Cycloheximide cs, LmPK inhibitor)
COc1cccc2sc(NNC(=O)COc3ccccc3)nc12	none
O=C(N1CCN(Cc2ccc3c(c2)OCO3)CC1)C(Cl)(Cl)Cl	Shiga toxin inh 67.1, Cycloheximide cs 16.6
Clc1ccccc1-c1nc(N/N=C/c2cccnc2)c2ccccc2n1	NS1 inh inconclusive
